T cruzi growth – blocks T. cruzi growth in NIH3T3 culture | T. cruzi beta-gal in NIH3T3, GalScreen luminescence, 90 h | inhibition, % at 8.34 µM | 5.9% of 77,000 active | AID 624255;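 active = mean inhibition above about 93%, with at least 55% of replicates each passing it, limit read from the data, passing the limit was not always enough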
Pf Dd2 growth – blocks growth of Plasmodium falciparum Dd2 parasites. P. falciparum Dd2 growth, SYBR Green, 72 h; active compounds read low. activity change, % at 10 µM. 2.3% of 94,000 active. AID 1159554; in the data active = activity change below about -80%
C diff HTS – C. difficile growth inhibition; Clostridium difficile clinical isolate growth, OD600, 24 h; active compounds read low; AID 1259249; 0.25% of 86,000 active; growth activity, negative = inhibition, % at 16 µg/mL (by protocol);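 active = mean growth activity at or below -80% and every replicate also at or below -80%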;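 note: 0% = DMSO wells and -100% = levofloxacin 16 µg/mL wells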
Active calls of the source: *; x = no result given; ! = a repeat was not active. In the library only some 6.8% were active in any assay of this set; here they are far more common.

SMILES	T cruzi growth	Pf Dd2 growth	C diff HTS
CCC(=O)N(C)C[C@H]1Oc2cc(C#Cc3ccccc3)ccc2S(=O)(=O)N([C@@H](C)CO)C[C@@H]1C	x	-83*	1
CCCC#Cc1cnc2c(c1)C(=O)N([C@H](C)CO)C[C@H](C)[C@@H](CN(C)S(=O)(=O)c1cccc(OC)c1)O2	89	-57	-2
C[C@H]1CN([C@@H](C)CO)C(=O)c2cc(/C=C/c3ccccc3)cnc2O[C@@H]1CN(C)C(=O)c1cnccn1	x	-30	-3
O=C(C[C@@H]1CC[C@H]2[C@@H](COC[C@H](O)CN2Cc2ccc(Oc3ccccc3)cc2)O1)N1CCc2ccccc2C1	41	-38	48
COc1ccc(S(=O)(=O)N(C)C[C@@H]2OCCCC[C@@H](C)Oc3ccc(NC(=O)Nc4ccc(F)cc4)cc3C(=O)N([C@@H](C)CO)C[C@@H]2C)cc1	54	-81*	6
COc1ccc(S(=O)(=O)N(C)C[C@H]2Oc3c(NC(=O)CCCCCC(=O)Nc4ccccc4N)cccc3C(=O)N([C@H](C)CO)C[C@@H]2C)cc1	x	-49	-1
C[C@H]1CN([C@@H](C)CO)C(=O)c2cccc(NC(=O)Nc3ccccc3)c2O[C@H]1CN(C)C(=O)Nc1ccc2c(c1)OCO2	21	-17	x
C[C@H](CO)N1C[C@H](C)[C@@H](CN(C)C(=O)Nc2cccc3ccccc23)Oc2c(cccc2N(C)C)C1=O	6	-10	-12
C[C@H]1CCCCO[C@H](CN(C)C(=O)Nc2cccc3ccccc23)[C@@H](C)CN([C@@H](C)CO)C(=O)c2cc(NS(=O)(=O)c3ccccc3)ccc2O1	x	-63	x
C[C@@H]1CCCCO[C@H](CN(C)C(=O)c2ccccc2)[C@@H](C)CN([C@@H](C)CO)C(=O)c2cc(NC(=O)Nc3cccc4ccccc34)ccc2O1	86	-82*	0
O=C(NCCc1ccncc1)[C@@H]1[C@@H](CO)[C@@H]2Cn3c(ccc(-c4ccncc4)c3=O)[C@H]1N2	61	-13	-5
C[C@@H]1CN([C@@H](C)CO)C(=O)c2cc(NC(=O)C3CCCCC3)ccc2O[C@@H](C)CCCCO[C@@H]1CN(C)C(=O)Nc1ccc2c(c1)OCO2	44	-83*	0
Cc1ccc(-c2ccc(C3[C@@H]4CN(S(=O)(=O)c5cccc(C)c5)C[C@H]3N4)cc2)cc1 (stereo partly drawn)	x	-43	-95*
COc1ccc(-c2ccc([C@H]3[C@H](CO)N4C(=O)CN(C(=O)NC(C)C)C[C@@H]34)cc2)cc1	x	-58	0
C[C@@H]1CN([C@@H](C)CO)S(=O)(=O)c2ccc(-c3cccnc3)cc2O[C@@H]1CN(C)C(=O)CC1CC1	50	-2	-4
COc1ccc(CN(C)C[C@H]2OCCCC[C@@H](C)Oc3ccc(NS(=O)(=O)c4ccc(OC)cc4)cc3C(=O)N([C@@H](C)CO)C[C@@H]2C)cc1	50	-59	-3
C[C@@H]1CN([C@@H](C)CO)S(=O)(=O)c2ccc(C#Cc3ccccc3)cc2O[C@H]1CN(C)C(=O)Cc1ccccn1	72	-84*	-19
C[C@@H]1CN([C@@H](C)CO)C(=O)c2cccc(NC(=O)CCCCCC(=O)Nc3ccccc3N)c2O[C@@H]1CN(C)S(=O)(=O)c1ccccc1	x	-90*	-4
CO[C@H]1CN(C)C(=O)c2cc(NC(=O)c3nc4ccccc4s3)ccc2OC[C@@H](C)NC[C@@H]1C	-38	-87*	x
C[C@H]1CCCCO[C@@H](CN(C)Cc2ccccc2)[C@@H](C)CN([C@@H](C)CO)C(=O)c2cc(NC(=O)Nc3ccc(F)cc3)ccc2O1	84	-86*	5
O=C(NC1Cc2ccccc2C1)[C@H]1N[C@H]2c3cccc(=O)n3C[C@H]2[C@@H]1CO	1	x	14
C[C@@H]1CN([C@@H](C)CO)C(=O)c2cc(C#Cc3ccccc3)cnc2O[C@H]1CN(C)C(=O)CCN1CCCCC1	57	-88*	7
COc1ccccc1NC(=O)N1CCCCN2[C@@H](CO)[C@@H](c3ccc(C#CC4CCCC4)cc3)[C@@H]2C1	-3	-64	58
O=C(c1ccccn1)N1CC[C@H]2[C@H](CO)Nc3ccc(C#Cc4ccccc4)cc3[C@H]21	x	-45	28
CC(=O)N(C)C[C@H]1Oc2ncc(-c3ccc(C(=O)N(C)C)cc3)cc2C(=O)N([C@H](C)CO)C[C@@H]1C	-13	7	0
SMILES	T cruzi growth	Pf Dd2 growth	C diff HTS
CCCC(=O)N1CCC2(CC1)CN(C(=O)c1ccc(F)cc1)[C@H](CO)c1[nH]c3cc(OC)ccc3c12	x	-44	8
O=C(C1CCC1)N1CC[C@@H]2[C@@H](CO)Nc3ccc(-c4cccc(F)c4)cc3[C@@H]21	75	27	-10
O=C(N[C@@H]1CC[C@@H](CCNC(=O)C2CC2)O[C@@H]1CO)c1ccncc1	x	x	-1
O=C(C1CCCC1)N1CCCCN2[C@@H](CO)[C@@H](c3ccc(-c4ccncc4)cc3)[C@@H]2C1	49	12	-7
C[C@@H]1CN([C@@H](C)CO)C(=O)Cc2cc(NC(=O)Nc3ccc(C(F)(F)F)cc3)ccc2O[C@H]1CN(C)CC1CCCCC1	-25	-87*	20
CCCNC(=O)N1CC2(CN(Cc3cccnc3)C2)c2c(n(C)c3cc(OC)ccc23)[C@H]1CO	x	-54	-14
C[C@H](CO)N1C[C@H](C)[C@H](CN(C)Cc2ccc(C(=O)Nc3ccccc3N)cc2)Oc2ccc(NC(=O)CCC(F)(F)F)cc2C1=O	86	-81*	x
N#Cc1ccc(-c2ccc3c(c2)[C@H]2[C@H](CCN2C(=O)c2ccc4c(c2)OCO4)[C@@H](CO)N3)cc1	26	-60	2
C[C@@H]1CN([C@H](C)CO)C(=O)Cc2cc(NC(=O)CCN3CCOCC3)ccc2O[C@H]1CN(C)S(=O)(=O)c1cccs1	3	-4	-1
C[C@@H]1CN([C@H](C)CO)S(=O)(=O)c2ccc(C3=CCCC3)cc2O[C@H]1CN(C)C(=O)C1CC1	10	-32	x
COc1cccc(C#Cc2ccc([C@@H]3[C@H](CO)N4C(=O)CN(C(=O)c5ccccc5)C[C@@H]34)cc2)c1	x	-16	-2
CCCNC[C@@H]1[C@@H](c2ccc(C3=CCCC3)cc2)[C@@H](CO)N1C(=O)C1CCCC1	x	-92*	-10
C[C@H]1CN([C@@H](C)CO)C(=O)c2cccc(NC(=O)CCCCCC(=O)Nc3ccccc3N)c2O[C@H]1CN(C)S(=O)(=O)c1ccccc1	x	-34	-7
OC[C@H]1[C@@H](c2ccc(C3=CCCC3)cc2)[C@@H]2CN(Cc3ccncc3)CCCCN12	57	8	0
COc1cccc(NC(=O)N(C)C[C@@H]2Oc3ncc(C#Cc4ccncc4)cc3C(=O)N([C@@H](C)CO)C[C@H]2C)c1	x	2	0
COCC(=O)N1[C@H](C#N)[C@@H](c2ccccc2-c2ccc(C)cc2)[C@@H]1CO	x	-71	20

Assay outcomes as filed in PubChem.
